# In PubChem BioAssay (NCATS):
# Several values for one entry are separate records, joined by “and”; a condition that tells them apart may be missing. Identical values can stand only once. Inconclusive results are not listed. Entries that show only a call come without a potency. Activity calls are given as the source filed them. The call rests on the fitted dose curve; in most records, active means well fitted inhibition curve with a large enough effect; inconclusive means small, poorly fitted or top-dose-only effect; inactive means flat fitted curve, though single readings scatter.
# System: astro (control astrocytes)
# Assay: Drug repurposing screens with cells derived from glioblastoma tumor samples (AID 1345199); further: nearly all actives have a fitted effect of over 40% in size
# Settings: viability, ATP luminescence, 48 h; series mostly up to 45.9 µM
# Protocol: CD133+ cells were isolated from GBM patient biopsies and cultured as neurospheres. Neurospheres from four patients were used to screen the NCATS pharmaceutical collection (NPC) library of approved drugs and bioactive compounds. […] The neurospheres were incubated with drugs for 48 hours in 1536-well format, then assayed with an ATP content cell viability assay. […] These hits were cherry picked to confirm activity in the four original GBM lines screened plus three other slower growing GMB lines (unable to yield enough cells for a full primary screen). Variable activities of the confirmed primary hits in the different GBM patient lines were observed. The patient line 206 responded to the greatest number of compounds and line 923 responded to the least amount of active compounds.
# Potency means the concentration at half of the fitted maximal effect.
row,SMILES,Potency
1,C[C@]12CC[C@H]3[C@@H](CC=C4C[C@@H](O)CC[C@@]43C)[C@@H]1CC[C@@H]2O,inactive
2,CCCN(CCC)CCc1c[nH]c2ccccc12,inactive
3,CCC1(c2ccccc2)CCC(=O)NC1=O (stereo not given),inactive
4,CCOC(=O)c1cncn1C(C)c1ccccc1 (stereo not given),inactive
5,COP(=O)(OC)C(O)C(Cl)(Cl)Cl (stereo not given),inactive
6,C[N+]1(CCC(C(N)=O)(c2ccccc2)c2ccccc2)CCCCC1,inactive
7,Cc1c(Cl)c(=O)oc2cc(OP(=O)(OCCCl)OCCCl)ccc12,inactive
8,CCCC(C)C1(CC)C(=O)N=C(S)NC1=O (stereo not given),inactive
9,CCCCCCCCC(=O)NCc1ccc(O)c(OC)c1,inactive
10,CN(C)C(=O)Oc1cc(OC(=O)N(C)C)cc(C(O)CNC(C)(C)C)c1 (stereo not given),inactive
11,C[C@H]1CNCCc2ccc(Cl)cc21,inactive
12,CCCC[N+]1(C)[C@@H]2CC(OC(=O)[C@H](CO)c3ccccc3)C[C@H]1[C@@H]1O[C@@H]12 (stereo not given in full),inactive
13,CC(C)C(Br)C(=O)NC(N)=O (stereo not given),inactive
14,COc1cc(CC(C)N)c(OC)cc1Br (stereo not given),inactive
15,COP(=S)(OC)Oc1ccc(S(N)(=O)=O)cc1,inactive
16,CC[n+]1c(-c2ccccc2)c2cc(N)ccc2c2ccc(N)cc21,8.91 µM (active) and 12.6 µM (active)
17,CC[C@H]1C[C@@H]2C[C@H]3c4[nH]c5ccc(OC)cc5c4CCN(C2)[C@@H]13,inactive
18,c1ccc2nc(N3CCNCC3)ccc2c1,12.6 µM (active)
19,CC(C)NCC(O)c1ccc(N)c(C#N)c1 (stereo not given),inactive
20,O=C(N[C@H]1N=C(c2ccccc2F)c2cccc3c2N(CC3)C1=O)c1cc2ccccc2[nH]1,inactive

row,SMILES,Potency
1,CN1C[C@@H](NS(=O)(=O)N(C)C)C[C@@H]2c3cccc4c3c(cn4C)C[C@H]21,inactive
2,COc1cc(C[C@@H](C)N)c(OC)cc1Br,inactive
3,CC(C)=C[C@@H]1[C@@H](C(=O)OCc2coc(Cc3ccccc3)c2)C1(C)C,inactive
4,OC(O)C(Cl)(Cl)Cl,inactive
5,CC(C)=CCN1CC[C@@]2(C)c3cc(O)ccc3C[C@@H]1[C@@H]2C,inactive
6,CC[C@H]1C[C@H]2[C@@H]3CCC4=CC(=O)CC[C@@H]4[C@H]3CC[C@]2(C)[C@H]1O,inactive
7,COc1ccc2c(C(=O)c3ccc(Cl)cc3)c(C)n(CC(=O)O)c2c1,inactive
8,CC(C)[N+](C)(CCC(C(N)=O)(c1ccccc1)c1ccccc1)C(C)C,inactive
9,Cc1nnc2n1-c1sc(CCc3ccc(CC(C)C)cc3)cc1C(c1ccccc1Cl)=NC2C (stereo not given),35.5 µM (active)
10,CCN(CC)Cc1nccn1-c1ccc([N+](=O)[O-])cc1C(=O)c1ccccc1Cl,inactive
11,CN(C)CCc1c[nH]c2cccc(O)c12,inactive
12,CC1N=C(N)OC1c1ccccc1 (stereo not given),inactive
13,C[N+]1(C)[C@@H]2CC[C@H]1CC(OC(=O)C(CO)c1ccccc1)C2 (stereo not given in full),inactive
14,CC(C)(C)OC(=O)c1ncn2c1[C@@H]1CCCN1C(=O)c1c(Br)cccc1-2,inactive
15,CNC(C)Cc1ccccc1OC (stereo not given),inactive
16,C[C@@H]1CN(C2CCC(C#N)(c3ccc(F)cc3)CC2)CC[C@]1(C(=O)O)c1ccccc1 (stereo not given in full),inactive
17,NC(=O)OCCCc1ccccc1,inactive
18,CCS(=O)(=O)C(C)(C)S(=O)(=O)CC,inactive
19,C[C@H]1C(=O)O[C@@H]2CCN3CC=C(COC(=O)[C@](C)(O)[C@]1(C)O)[C@H]23,inactive
20,Oc1c(Br)cc(Br)cc1Br,inactive
